{"source": "PubChem BioAssay (NCI)", "note": "This is part of a sample that, as a whole, favours compounds with a hit. Of some 79,000 tested, about 15% had one in any assay. Values without a mark were called inactive. Calls of active or inactive are those of the source. Rule as the data show it: active = growth inhibition above about 70%; inactive = the rest.", "data": [{"assay": "NCI Yeast Anticancer Drug Screen. Data for the cln2 rad14 strain (AID 165);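 also: 0% = growth equal to vehicle treated cultures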", "details": "S. cerevisiae cln2 rad14 strain, at 50.0 µM, active compounds read high", "in_short": "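Test compounds were added to cln2 rad14 yeast cultures; inhibition of growth was then determined by comparison with vehicle treatment.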", "values": [{"smiles": "CC(C)CCSc1ncnc2nc[nH]c12", "growth inhibition": "29.8%"}, {"smiles": "O=C(c1ccccc1)c1cccc2ccccc12", "growth inhibition": "-14.3%"}, {"smiles": "O=C1C(c2c[nH]c3ccccc23)=Nc2ccc(Br)cc21", "growth inhibition": "53.5%"}, {"smiles": "COc1cccc(CCCNC(=O)Cc2ccccc2CO)c1", "growth inhibition": "7.7%"}, {"smiles": "C/C(=N\\NC(=S)N1CCN(C2CCCCC2)CC1)c1ccccn1", "growth inhibition": "97.1% (active)"}, {"smiles": "CN(C)CCOC(=O)C1(CCC2CCCCC2)CCCCC1", "growth inhibition": "18.7%"}, {"smiles": "O=c1c(Cl)cc2nc3ccccc3sc-2c1Cl", "growth inhibition": "-0.05%"}, {"smiles": "COc1ccc2nc(NC(=O)Nc3c(Cl)cccc3Cl)sc2c1", "growth inhibition": "97.6% (active)"}, {"smiles": "Cc1c[nH]c2nc(C)n(-c3ccccc3)c(=N)c12", "growth inhibition": "38%"}, {"smiles": "O=C(C1=NNC(c2ccccc2)C1C(=O)c1ccccc1)c1ccccc1", "note": "(stereo unspecified)", "growth inhibition": "67%"}, {"smiles": "CCOC(=O)N1CCN(C=S)CC1", "growth inhibition": "15.8%"}, {"smiles": "COC(=O)N(C[C@@H]1C=CCCC1)c1ccccc1I", "growth inhibition": "87.5% (active)"}, {"smiles": "N=c1ccc2c(c1)[nH]c1c3ccccc3[nH]c3cccc2c31", "growth inhibition": "90% (active)"}, {"smiles": "CC1(C)[C@H]2CC[C@]1(C)[C@H](OC(=O)NNC(=O)O[C@@H]1C[C@@H]3CC[C@@]1(C)C3(C)C)C2", "growth inhibition": "47.4%"}, {"smiles": "N#CC1(C#N)C(C#N)(C#N)C12CCCCCC2", "growth inhibition": "98.7% (active)"}, {"smiles": "CCOP(=O)(OCC)OC1c2[nH]ccc2-c2cc(C(=O)OC)[nH]c2C1OC", "note": "(stereo unspecified)", "growth inhibition": "5.9%"}, {"smiles": "O=[N+]([O-])/C(=C\\c1cccs1)c1ccccc1", "growth inhibition": "99.1% (active)"}, {"smiles": "Cc1ccccc1NC(=O)C(=O)C(C#N)c1c(Cl)cccc1Cl", "note": "(stereo unspecified)", "growth inhibition": "-12.1%"}, {"smiles": "O=C1c2c(F)c(F)c(F)c(F)c2SC2=NCCN12", "growth inhibition": "76.8% (active)"}, {"smiles": "CCCC(C)OC(=O)Nc1cccc(Cl)c1", "note": "(stereo unspecified)", "growth inhibition": "97.9% (active)"}, {"smiles": "Nc1nc(SCc2ccccc2)c2ncn(CCCl)c2n1", "growth inhibition": "70.3% (active)"}, {"smiles": "CCCCOC(=O)c1nc(N(CC2CCCCC2)C(=O)NC)sc1NC(=O)NC", "growth inhibition": "1.6%"}]}, {"assay": "NCI Yeast Anticancer Drug Screen. Data for the bub3 strain (AID 167)", "details": "S. cerevisiae bub3 mutant strain, at 5.0 µM (retest, dose inferred, filed as 0.5), active compounds read high", "in_short": "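Yeast carrying a defined mutation is treated with each compound, and growth is compared with that of vehicle-exposed cells to give inhibition.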", "values": [{"smiles": "COc1ccc(N=Cc2cc(Br)cc(Br)c2O)cc1.COc1ccc(N=Cc2cc(Br)cc(Br)c2O)cc1.[Co]", "growth inhibition": "86% (active)"}, {"smiles": "O=C(/C=C/C(=O)N1CCCC1)N1CCCC1", "growth inhibition": "2%"}, {"smiles": "O=S(c1ccccc1)c1c(Cl)c(Cl)nc(Cl)c1Cl", "note": "(stereo unspecified)", "growth inhibition": "98% (active)"}, {"smiles": "CSc1nc(N)c2cnn(C3OC(CO)C(O)C3O)c2n1", "note": "(stereo unspecified)", "growth inhibition": "3%"}, {"smiles": "COc1cccc(C=O)c1O", "growth inhibition": "-6%"}, {"smiles": "Cn1c(=O)c2c(ncn2CCCCOc2ccc3c(c2)[n+]([O-])nc(N)[n+]3[O-])n(C)c1=O", "growth inhibition": "-8%"}, {"smiles": "Cn1ncc2c(Nc3cccc(Cl)c3)nc(Nc3cccc(Cl)c3)nc21", "growth inhibition": "-7%"}, {"smiles": "Cc1cc(C)n2nc(N)c(C#N)c2c1C#N", "growth inhibition": "-1%"}, {"smiles": "COc1ccc(C2c3cc4c(cc3OC(O)C2C)OCO4)cc1", "note": "(stereo unspecified)", "growth inhibition": "-2%"}, {"smiles": "Nc1ccccc1[S][Sn]([c]1ccccc1)([c]1ccccc1)[c]1ccccc1", "growth inhibition": "97% (active)"}, {"smiles": "Cn1c(Sc2ccc(-c3cccnc3)n2C)ccc1-c1cccnc1", "growth inhibition": "-19%"}, {"smiles": "Nc1nnc(-c2cc(=O)c3cc(Cl)ccc3o2)s1", "growth inhibition": "3%"}, {"smiles": "COc1ccc(CNc2nc3cc(C(F)(F)F)ccc3nc2C)cc1OC", "growth inhibition": "-30%"}, {"smiles": "CC(=O)OCC1CC2OC2CC1C", "note": "(stereo unspecified)", "growth inhibition": "27%"}, {"smiles": "CCCCN(CCCC)CC(O)c1cc(-c2ccc(Cl)cc2)nc2cc(C)ccc12", "note": "(stereo unspecified)", "growth inhibition": "6%"}, {"smiles": "NC(=S)n1nc(-c2ccccc2)c(N=Nc2ccccc2Cl)c1-c1ccccc1", "growth inhibition": "16%"}, {"smiles": "CCCCCCCCCCCCN(CCO)CCO", "growth inhibition": "57%"}, {"smiles": "CC(C)CCSc1ncnc2nc[nH]c12", "growth inhibition": "-2%"}, {"smiles": "O=C(c1ccccc1)c1cccc2ccccc12", "growth inhibition": "16%"}, {"smiles": "O=C1C(c2c[nH]c3ccccc23)=Nc2ccc(Br)cc21", "growth inhibition": "45%"}, {"smiles": "COc1cccc(CCCNC(=O)Cc2ccccc2CO)c1", "growth inhibition": "11%"}, {"smiles": "C/C(=N\\NC(=S)N1CCN(C2CCCCC2)CC1)c1ccccn1", "growth inhibition": "-16%"}, {"smiles": "CN(C)CCOC(=O)C1(CCC2CCCCC2)CCCCC1", "growth inhibition": "1%"}, {"smiles": "O=c1c(Cl)cc2nc3ccccc3sc-2c1Cl", "growth inhibition": "38%"}, {"smiles": "COc1ccc2nc(NC(=O)Nc3c(Cl)cccc3Cl)sc2c1", "growth inhibition": "2%"}, {"smiles": "Cc1c[nH]c2nc(C)n(-c3ccccc3)c(=N)c12", "growth inhibition": "-3%"}, {"smiles": "O=C(C1=NNC(c2ccccc2)C1C(=O)c1ccccc1)c1ccccc1", "note": "(stereo unspecified)", "growth inhibition": "-10%"}, {"smiles": "CCOC(=O)N1CCN(C=S)CC1", "growth inhibition": "8%"}, {"smiles": "COC(=O)N(C[C@@H]1C=CCCC1)c1ccccc1I", "growth inhibition": "47%"}, {"smiles": "N=c1ccc2c(c1)[nH]c1c3ccccc3[nH]c3cccc2c31", "growth inhibition": "18%"}, {"smiles": "CC1(C)[C@H]2CC[C@]1(C)[C@H](OC(=O)NNC(=O)O[C@@H]1C[C@@H]3CC[C@@]1(C)C3(C)C)C2", "growth inhibition": "35%"}, {"smiles": "N#CC1(C#N)C(C#N)(C#N)C12CCCCCC2", "growth inhibition": "39%"}, {"smiles": "CCOP(=O)(OCC)OC1c2[nH]ccc2-c2cc(C(=O)OC)[nH]c2C1OC", "note": "(stereo unspecified)", "growth inhibition": "3%"}, {"smiles": "O=[N+]([O-])/C(=C\\c1cccs1)c1ccccc1", "growth inhibition": "90% (active)"}, {"smiles": "Cc1ccccc1NC(=O)C(=O)C(C#N)c1c(Cl)cccc1Cl", "note": "(stereo unspecified)", "growth inhibition": "-3%"}, {"smiles": "O=C1c2c(F)c(F)c(F)c(F)c2SC2=NCCN12", "growth inhibition": "-31%"}, {"smiles": "CCCC(C)OC(=O)Nc1cccc(Cl)c1", "note": "(stereo unspecified)", "growth inhibition": "-21%"}, {"smiles": "Nc1nc(SCc2ccccc2)c2ncn(CCCl)c2n1", "growth inhibition": "-2%"}, {"smiles": "CCCCOC(=O)c1nc(N(CC2CCCCC2)C(=O)NC)sc1NC(=O)NC", "growth inhibition": "0%"}]}]}
